This is an account of results in PubChem BioAssay (NCATS).

The test system of test [1] is Zika virus NS2B-NS3 protease. Briefly: Primary screen GU AMC qHTS for Zika virus inhibitors (AID 1347154).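 Note: 0% = no-inhibitor control and -100% = no-enzyme control; nearly all actives have a fitted effect of over 70% in size.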 Summed up: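 Unlinked Zika NS2B hydrophilic domain/NS3 protease domain noncovalent complex (25 nM final) in 10 mM Tris-HCl pH 8.0, 0.01% Tween 20, with AMC peptide substrate. Fluorescence (ex 340, em 450 nm) change over 15 min, room temperature; percent inhibition fitted to 4-parameter Hill equation.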
On the technique in general: In qHTS, concentration-response curves come from the screen itself.

The target of test [2] is Glucocorticoid receptor (Homo sapiens) (UniProt P04150). Briefly: GR-GFP Redistribution (AID 450;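 active = compounds whose dose series gives a full or clear partial fitted curve of increased nuclear translocation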; note: potency is the fitted concentration of half-maximal effect). As to conditions: U2OS GR-GFP nuclear translocation, laser cytometry, 2 h.
Test [3] has the same target. The test is described as follows: GR-EFC Redistribution (AID 451; calls by dose curve; note: potency is the fitted concentration of half-maximal effect). As to conditions: CHO-K1 GR-EFC translocation, beta-gal luminescence, 2 h. The method, boiled down:
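CHO-K1 cells stably expressing nuclear-localized β-gal enzyme acceptor and GR fused C-terminally to the enzyme donor fragment; ligand-driven nuclear translocation restores β-gal by complementation. Compounds titrated up to 46 uM final, 2 h at 37 °C; luminescence read.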

Test [4] addresses Guanine nucleotide-binding protein G(i) subunit alpha-1 (Homo sapiens) (UniProt P63096). Briefly: qHTS Assay for Inhibitors of RGS12 GoLoco Motif Activity (Green Fluorophore) (AID 879).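 Note: 0% = labeled peptide with Gαi1 and full inhibition = labeled peptide alone without protein; negative values mean loss of peptide binding seen as reduced polarization.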 Summed up:
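A drop in FITC polarization marked displacement of the FITC-tagged RGS12 GoLoco peptide (10 nM) from Gαi1 (50 nM). Compounds were incubated 10 min at room temperature in Tris pH 7.5 buffer containing 150 mM NaCl, 0.1 mM GDP and 0.05% NP40; unlabeled peptide titration served as control.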

Test [5] can be described thus: qHTS Assay for Identification of Small Molecule Antagonists for Thrombopoietin (TPO) Signaling Pathway (AID 918). Note: potency is the fitted concentration of half-maximal effect; nearly all actives have a fitted effect of over 60% in size. To be noted: TPO-dependent cell signaling reporter, antagonist mode. Summed up:
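Inhibition read as reduced luciferase luminescence after 24 h at 37 C in IL-3-deprived Ba/F3 cells carrying human TPO receptor and GPIIb-promoter reporter, stimulated with 26 pM TPO (final, its EC50) alongside compound.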

The target in test [6] is Muscarinic acetylcholine receptor M1 (Rattus norvegicus) (UniProt P08482). Briefly: qHTS Assay for Antagonists of Acetylcholine Muscarinic M1 Receptor: Kinetic Measurement of Intracellular Calcium Response (AID 943).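 Note: Fluo-4 calcium signal as peak divided by basal fluorescence over 4 min; nearly all actives have a fitted effect of over 75% in size.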 The method, boiled down:
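Antagonism measured as reduction of carbachol-evoked (EC80, 100 nM final) calcium flux in rat M1-CHO cells after 10 min compound exposure. Fluo-4 signal read kinetically; ratio of maximal to basal fluorescence.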

The target of test [7] is Pyruvate kinase (Leishmania mexicana) (UniProt Q27686). The test is described as follows: qHTS Validation Assay for Inhibitors of Leishmania Mexicana Pyruvate Kinase (AID 945).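 Note: 0% = DMSO only neutral control wells.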 Summed up:
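The enzyme is a highly purified E451W mutant of LmPYK used at 0.2 nM. It converts 0.5 mM PEP and 0.1 mM ADP over 1 h at room temperature; product ATP is quantified by luciferase luminescence relative to DMSO controls.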

Test [8] concerns the target Pyruvate kinase PKM (Homo sapiens) (UniProt P14618). Briefly: qHTS Assay for Activators of Human Muscle Pyruvate Kinase (AID 954; active = well fitted curve in the direction sought with a large enough effect, not every such curve was filed as active;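 note: 0% = uninhibited enzyme and -100% = no enzyme or full thiadiazolimine inhibition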). Summed up: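 A coupled luminescent readout tracked ATP made from ADP by purified PKM2. Final conditions included 0.1 nM enzyme, PEP and ADP at 0.5 and 0.1 mM, pH 7.2 imidazole buffer with BSA, and a one-hour room-temperature reaction.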
For test [9], the target named is Alpha-galactosidase (Coffea arabica) (UniProt Q42656). The test is described as follows: Counterscreen for Glucocerebrosidase Inhibitors: qHTS Assay for Coffee Bean alpha-Galactosidase at pH 4.5 (AID 957).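 Note: plate controls were enzyme alone for no effect and no enzyme for full effect.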 Summed up: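 Fluorogenic qHTS at pH 4.5 (citrate buffer with Tween-20): 2 nM enzyme, 80 uM 4-MU-alpha-galactoside substrate, compound titrated 0.7 nM to 77 uM, 20 min room temperature. Glycine/NaOH stop; 4-MU read Ex 365/Em 440; Hill-equation AC50 against no-enzyme and enzyme controls.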
(Counterscreens check selectivity or assay interference.)

Test [10] addresses Alpha-galactosidase A (Homo sapiens) (UniProt P06280). Briefly: Counterscreen for Glucocerebrosidase Inhibitors: qHTS Assay for Human alpha-Galactosidase at pH 4.5 (AID 992). Note: 0% is about no effect. Summed up: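 Citrate buffer pH 4.5, Tween-20 0.005%. Enzyme 2 nM, substrate 80 uM, 20 min RT. Stop pH 10. Fluorescence Ex 365/Em 440. AC50 by Hill fit.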
Test [11] addresses alpha-glucosidase (Oryza sativa, rice) (UniProt Q653V4). The test is described as follows: Counterscreen for Glucocerebrosidase Inhibitors: qHTS Assay for Rice alpha-Glucosidase at pH 5.0 (AID 997).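 Note: 0% = full activity with enzyme and -100% = basal without enzyme.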 The method, boiled down:
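Endpoint fluorogenic assay at pH 5.0: compounds (0.7 nM to 77 uM) titrated against 4 nM rice enzyme and 400 uM 4-MU-alpha-glucoside for 20 min at room temperature; NaOH/glycine stop, read ex 365/em 440 nm, Hill-fitted AC50.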

Test [12] deals with Alpha-galactosidase (Coffea arabica) (UniProt Q42656). The test is described as follows: Counterscreen for Glucocerebrosidase Inhibitors: qHTS Assay for Coffee Bean alpha-Galactosidase at pH 5.9 (AID 998).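 Note: plate controls were uninhibited enzyme for no effect and no-enzyme basal signal for full effect.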 The method, boiled down:
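In 50 mM citric acid pH 5.9 with 0.005% Tween-20, coffee bean enzyme hydrolyses 80 uM 4-MU alpha-D-galactopyranoside over 20 min at RT. Activity is normalized to controls; AC50 comes from Hill-modelled concentration-response data.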

The target of test [13] is DNA dC->dU-editing enzyme APOBEC-3G (Homo sapiens) (UniProt Q9HC16). Briefly: qHTS for inhibitors of Vif-A3G interactions: Validation (AID 588379). Note: 0% is about no effect. Summed up:
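Yellow fluorescence (Ex 488, Em 500-530) of Vif-coexpressing HeLa A3G-eYFP cells, scanned by Acumen cytometer, reports blocked A3G degradation. Cells plated at 700/well overnight at 37 deg C before compound addition, then a further overnight compound incubation at 37 deg C.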

Test [14] can be described thus: Confirmatory qHTS for small molecule stabilizers of the endoplasmic reticulum resident proteome: Secreted ER Calcium Modulated Protein (SERCaMP) assay (AID 1508628). Note: nearly all actives have a fitted effect of over 40% in size. Note: potency is the fitted concentration of half-maximal effect. The method, boiled down: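 Reporter secretion upon ER calcium depletion (100 nM thapsigargin, 4 h, 37C) is measured as medium luminescence with coelenterazine, after 16 h compound pretreatment of SH-SY5Y-GLuc-SERCaMP cells; primary at three concentrations up to 38.3 uM, follow-up at 11 (up to 76.6 uM).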

The nature of test [15]: Cell Viability qHTS for small molecule stabilizers of the endoplasmic reticulum resident proteome (AID 1508629).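 For max response: human SH-SY5Y neuroblastoma cells carrying the GLuc-SERCaMP reporter; % is set by controls: 0 for no effect and ±100 for the full control effect.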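 Note: compound exposure about 46 h in total before the viability read.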 Note: potency is the fitted concentration of half-maximal effect. As to conditions: cell viability counter-screen, 100 nM thapsigargin for final 4 h.
Test [16] in a line: Primary qHTS for small molecule stabilizers of the endoplasmic reticulum resident proteome: Secreted ER Calcium Modulated Protein (SERCaMP) assay (AID 1508630). Note: % is set by controls: 0 for no effect and ±100 for the full control effect. The method, boiled down: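 The SH-SY5Y reporter protocol was run at 3 concentrations up to 38.3 uM (primary) or 11 concentrations (follow-up): 16 h compound, 100 nM thapsigargin for 4 h, then extracellular luciferase luminescence.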

The target of test [17] is Cytochrome P450 1A2 (Homo sapiens) (UniProt P05177). The test is described as follows: p450-cyp1a2 (AID 410; calls by dose curve; note: potency is the fitted concentration of half-maximal effect). Summed up:
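Luminescent demethylation readout: Luciferin-ME (100uM, equal to Km) turned over by 20nM CYP1A2 for 60 min at room temperature after NADPH regeneration addition, following 10 min compound preincubation. Normalization used 57 uM furafylline as full inhibition.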

Test [18] deals with Cytochrome P450 2D6 (Homo sapiens) (UniProt P10635). The test is described as follows: qHTS Assay for Inhibitors and Substrates of Cytochrome P450 2D6 (AID 891). Note: potency is the fitted concentration of half-maximal effect; nearly all actives have a fitted effect of over 60% in size. The method, boiled down: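 Luminescent read-out of luciferin formed by 5 nM human CYP2D6 demethylating 30 uM Luciferin-ME EGE (Km level) over 60 min at room temperature after NADPH regeneration addition. Data normalized to full inhibition by 1.43 uM quinidine.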

A short description of test [19]: qHTS Assay for Lipid Storage Modulators (AID 1519; calls by dose curve; for activity change, negative = inhibition: % is set by controls: 0 for no effect and ±100 for the full control effect). As to conditions: Drosophila S3 cells, BODIPY lipid droplet/cell ratio, laser cytometry, cells loaded with oleic acid. The method, boiled down:
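Cells seeded at 5,000 per well were treated with compounds over a concentration series and loaded with oleic acid (400 uM, as added). Lipid droplet fluorescence (488 nm excitation, 500-530 nm channel) was read by laser-scanning cytometry and normalized to 20 uM Triacsin C.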

Test [20] has as its target Ubiquitin carboxyl-terminal hydrolase 1 (Homo sapiens) (UniProt O94782). Briefly: Inhibitors of USP1/UAF1: Pilot qHTS (AID 504865).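 Note: rhodamine fluorescence freed from ubiquitin-rhodamine substrate followed over time; top concentration of the series differs between compounds; % is set by controls: 0 for no effect and ±100 for the full control effect; nearly all actives have a fitted effect of over 35% in size.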 Summed up: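 In 50mM HEPES pH 7.8 containing 0.5mM EDTA, 1mM TCEP, 0.1 mg/ml BSA and 0.01% Tween-20, 1nM USP1/UAF1 is exposed to compound for 15 min, then Ub-Rho (150nM final) is added and fluorescence is read over time.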

Records with an inconclusive call do not appear. The source made the active and inactive calls. Unless noted, calls come from the whole dose curve; as a rule, active = well fitted curve in the direction sought with a large enough effect; inconclusive = small, poorly fitted or top-dose-only effect, or another doubt; inactive = no such curve, though single readings can be large; an effect the other way counts as inactive or inconclusive.

Chain of Glucocorticoid receptor (Homo sapiens) (P04150 whole entry, looked up): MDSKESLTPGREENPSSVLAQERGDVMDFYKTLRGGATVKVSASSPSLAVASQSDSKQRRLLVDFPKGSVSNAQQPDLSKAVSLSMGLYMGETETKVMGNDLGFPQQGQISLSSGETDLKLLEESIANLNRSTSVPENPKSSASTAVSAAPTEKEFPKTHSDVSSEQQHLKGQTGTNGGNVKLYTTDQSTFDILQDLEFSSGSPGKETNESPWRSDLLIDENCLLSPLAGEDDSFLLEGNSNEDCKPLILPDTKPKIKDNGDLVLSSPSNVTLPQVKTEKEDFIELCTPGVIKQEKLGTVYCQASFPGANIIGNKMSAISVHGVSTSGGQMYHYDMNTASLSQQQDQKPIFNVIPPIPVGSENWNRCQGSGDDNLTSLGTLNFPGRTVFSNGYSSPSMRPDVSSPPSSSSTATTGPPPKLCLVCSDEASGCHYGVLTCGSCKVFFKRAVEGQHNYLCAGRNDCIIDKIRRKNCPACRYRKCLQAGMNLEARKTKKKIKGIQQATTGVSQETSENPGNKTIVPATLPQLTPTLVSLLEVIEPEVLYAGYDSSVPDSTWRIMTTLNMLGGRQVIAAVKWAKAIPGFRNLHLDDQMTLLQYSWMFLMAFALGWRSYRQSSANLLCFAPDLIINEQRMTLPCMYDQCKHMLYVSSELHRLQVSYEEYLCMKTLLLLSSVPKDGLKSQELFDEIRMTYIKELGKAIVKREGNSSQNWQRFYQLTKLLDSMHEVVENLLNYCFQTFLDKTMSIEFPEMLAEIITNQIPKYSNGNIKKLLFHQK
Chain of Alpha-galactosidase (Coffea arabica) (Q42656 whole entry, looked up): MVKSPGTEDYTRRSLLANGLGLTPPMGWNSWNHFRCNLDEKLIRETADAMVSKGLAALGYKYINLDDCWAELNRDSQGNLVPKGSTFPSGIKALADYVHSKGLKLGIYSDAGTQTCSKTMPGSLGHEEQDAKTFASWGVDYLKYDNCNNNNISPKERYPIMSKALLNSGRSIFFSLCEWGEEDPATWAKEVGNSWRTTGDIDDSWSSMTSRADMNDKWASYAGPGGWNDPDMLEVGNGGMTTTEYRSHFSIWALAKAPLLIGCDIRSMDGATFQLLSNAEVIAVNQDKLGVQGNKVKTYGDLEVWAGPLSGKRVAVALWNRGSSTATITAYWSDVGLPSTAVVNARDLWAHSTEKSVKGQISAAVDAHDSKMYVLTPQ
Chain of DNA dC->dU-editing enzyme APOBEC-3G (Homo sapiens) (Q9HC16 whole entry, looked up): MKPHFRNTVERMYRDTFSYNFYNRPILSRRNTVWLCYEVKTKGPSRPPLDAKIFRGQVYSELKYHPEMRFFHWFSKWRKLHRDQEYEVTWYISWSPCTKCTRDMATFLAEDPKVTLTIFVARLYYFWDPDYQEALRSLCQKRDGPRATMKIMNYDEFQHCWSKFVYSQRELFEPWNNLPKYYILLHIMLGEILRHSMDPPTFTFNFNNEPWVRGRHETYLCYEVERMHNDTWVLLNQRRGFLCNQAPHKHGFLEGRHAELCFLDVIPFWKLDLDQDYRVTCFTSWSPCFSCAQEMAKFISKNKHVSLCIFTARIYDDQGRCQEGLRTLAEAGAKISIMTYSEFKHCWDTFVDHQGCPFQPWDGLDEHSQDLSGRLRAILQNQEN
Chain of Pyruvate kinase PKM (Homo sapiens) (P14618 whole entry, looked up): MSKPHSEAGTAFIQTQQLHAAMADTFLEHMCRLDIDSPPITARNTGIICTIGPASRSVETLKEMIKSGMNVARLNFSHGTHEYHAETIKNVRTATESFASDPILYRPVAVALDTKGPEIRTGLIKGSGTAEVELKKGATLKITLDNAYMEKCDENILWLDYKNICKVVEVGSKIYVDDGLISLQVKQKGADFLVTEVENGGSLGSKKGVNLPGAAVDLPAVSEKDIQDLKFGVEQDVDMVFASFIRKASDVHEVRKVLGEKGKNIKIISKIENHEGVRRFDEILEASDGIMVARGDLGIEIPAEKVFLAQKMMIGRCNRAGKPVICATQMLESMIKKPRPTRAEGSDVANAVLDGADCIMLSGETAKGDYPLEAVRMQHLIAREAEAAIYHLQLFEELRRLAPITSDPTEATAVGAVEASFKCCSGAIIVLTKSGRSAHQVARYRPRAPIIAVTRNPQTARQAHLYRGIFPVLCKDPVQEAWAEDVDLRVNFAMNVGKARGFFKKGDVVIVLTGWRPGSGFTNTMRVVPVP
Chain of Guanine nucleotide-binding protein G(i) subunit alpha-1 (Homo sapiens) (P63096 whole entry, looked up): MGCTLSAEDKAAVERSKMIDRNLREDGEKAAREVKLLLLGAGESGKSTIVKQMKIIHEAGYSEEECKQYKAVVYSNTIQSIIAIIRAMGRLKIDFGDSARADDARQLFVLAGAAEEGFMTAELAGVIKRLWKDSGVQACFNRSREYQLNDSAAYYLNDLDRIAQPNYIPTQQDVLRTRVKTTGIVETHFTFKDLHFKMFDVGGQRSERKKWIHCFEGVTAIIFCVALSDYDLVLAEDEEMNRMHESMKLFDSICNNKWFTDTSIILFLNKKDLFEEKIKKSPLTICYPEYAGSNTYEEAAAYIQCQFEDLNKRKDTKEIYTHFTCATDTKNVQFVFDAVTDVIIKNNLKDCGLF
Chain of Pyruvate kinase (Leishmania mexicana) (Q27686 2-499 E452W): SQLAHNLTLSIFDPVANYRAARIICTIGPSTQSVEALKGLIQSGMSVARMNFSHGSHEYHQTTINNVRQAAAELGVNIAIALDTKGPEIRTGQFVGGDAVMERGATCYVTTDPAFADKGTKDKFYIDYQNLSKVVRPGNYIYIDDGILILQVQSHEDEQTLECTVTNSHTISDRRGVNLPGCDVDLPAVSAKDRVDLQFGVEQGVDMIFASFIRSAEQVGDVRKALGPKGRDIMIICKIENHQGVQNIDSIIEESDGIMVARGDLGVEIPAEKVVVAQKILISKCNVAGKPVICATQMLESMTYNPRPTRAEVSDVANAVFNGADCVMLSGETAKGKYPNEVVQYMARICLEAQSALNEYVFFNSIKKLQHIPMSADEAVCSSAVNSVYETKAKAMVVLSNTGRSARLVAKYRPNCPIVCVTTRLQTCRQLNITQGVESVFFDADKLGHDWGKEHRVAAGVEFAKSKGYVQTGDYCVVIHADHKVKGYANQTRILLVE
Chain of Alpha-galactosidase A (Homo sapiens) (P06280 whole entry, looked up): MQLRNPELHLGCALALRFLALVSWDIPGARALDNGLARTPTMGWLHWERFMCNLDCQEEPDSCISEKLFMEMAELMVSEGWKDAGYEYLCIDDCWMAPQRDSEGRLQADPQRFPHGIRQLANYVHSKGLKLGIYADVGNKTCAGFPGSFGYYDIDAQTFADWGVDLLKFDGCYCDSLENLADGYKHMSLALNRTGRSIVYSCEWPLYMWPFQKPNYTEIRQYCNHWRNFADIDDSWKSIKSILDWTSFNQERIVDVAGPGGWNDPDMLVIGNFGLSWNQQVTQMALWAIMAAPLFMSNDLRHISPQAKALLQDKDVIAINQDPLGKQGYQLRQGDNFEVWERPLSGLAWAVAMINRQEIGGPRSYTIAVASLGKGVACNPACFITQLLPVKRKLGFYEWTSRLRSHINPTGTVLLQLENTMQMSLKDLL
Chain of Cytochrome P450 2D6 (Homo sapiens) (P10635 whole entry, looked up): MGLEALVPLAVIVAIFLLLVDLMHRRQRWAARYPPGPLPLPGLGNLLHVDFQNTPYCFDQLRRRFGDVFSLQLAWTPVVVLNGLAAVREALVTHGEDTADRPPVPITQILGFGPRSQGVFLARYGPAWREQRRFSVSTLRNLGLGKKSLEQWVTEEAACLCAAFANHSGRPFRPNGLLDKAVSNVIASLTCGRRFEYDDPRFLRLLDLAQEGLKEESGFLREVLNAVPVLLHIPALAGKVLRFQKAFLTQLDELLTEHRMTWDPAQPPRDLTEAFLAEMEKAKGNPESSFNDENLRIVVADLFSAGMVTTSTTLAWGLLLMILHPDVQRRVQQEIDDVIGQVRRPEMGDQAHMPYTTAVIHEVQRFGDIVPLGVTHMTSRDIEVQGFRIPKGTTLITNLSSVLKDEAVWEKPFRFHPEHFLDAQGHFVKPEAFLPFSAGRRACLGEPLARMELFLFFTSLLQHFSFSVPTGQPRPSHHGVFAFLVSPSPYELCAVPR
Chain of Ubiquitin carboxyl-terminal hydrolase 1 (Homo sapiens) (O94782 whole entry, looked up): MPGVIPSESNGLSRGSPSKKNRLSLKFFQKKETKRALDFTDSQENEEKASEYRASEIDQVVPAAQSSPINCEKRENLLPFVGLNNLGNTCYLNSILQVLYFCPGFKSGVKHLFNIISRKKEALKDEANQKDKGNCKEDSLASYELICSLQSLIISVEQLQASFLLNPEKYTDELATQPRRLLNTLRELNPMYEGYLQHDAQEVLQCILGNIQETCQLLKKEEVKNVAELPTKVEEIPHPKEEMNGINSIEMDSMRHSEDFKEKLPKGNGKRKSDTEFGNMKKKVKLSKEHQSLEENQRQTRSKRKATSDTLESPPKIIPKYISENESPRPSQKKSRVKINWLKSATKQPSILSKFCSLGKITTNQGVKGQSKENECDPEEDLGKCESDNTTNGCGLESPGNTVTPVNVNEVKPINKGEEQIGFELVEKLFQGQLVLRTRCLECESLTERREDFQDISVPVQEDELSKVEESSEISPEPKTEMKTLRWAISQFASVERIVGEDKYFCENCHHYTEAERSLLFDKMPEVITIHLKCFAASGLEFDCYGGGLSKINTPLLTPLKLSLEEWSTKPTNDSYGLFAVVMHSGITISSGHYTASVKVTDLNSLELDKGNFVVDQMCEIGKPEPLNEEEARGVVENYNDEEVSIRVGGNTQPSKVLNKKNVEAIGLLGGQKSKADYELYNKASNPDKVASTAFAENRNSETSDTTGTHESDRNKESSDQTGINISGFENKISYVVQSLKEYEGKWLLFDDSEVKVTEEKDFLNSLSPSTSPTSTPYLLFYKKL

Regarding `Oc1ccc2c3c1O[C@H]1c4c(c5ccccc5n4Cc4ccccc4)C[C@@]4(O)C(C2)N(CC2CC2)CC[C@]314`, the Potency entry in test [1] is “inactive”.
With `CNc1ccc2oc(C[C@H]3O[C@]4(CC[C@H]3C)O[C@H]([C@H](C)C(=O)c3ccc[nH]3)[C@H](C)C[C@H]4C)nc2c1C(=O)O`, the Potency in test [2] was > 46 µM (inactive); in [3], > 46 µM (inactive); in test [5], 3.16 µM (active); in [15], 8.91 µM (active). In addition, the molecule was classed as inactive in [4], in [7], in test [8], in [9], in [10] and in test [11]. The result in test [12] was inactive. Also, the Potency result in [6], in test [13], in test [1], in [14] and in [16] was “inactive” throughout.
Regarding `C[C@@H](C(=O)OC1C[C@H]2CC[C@@H](C1)N2C)c1ccc(Br)cc1` (stereo partly specified), the Potency in [17] is 39.8 µM (active); in test [2] it was > 46 µM (inactive); in [3], > 46 µM (inactive); in test [18], 3.98 µM (active); in test [14], 31.6 µM (active). In test [19] (at 57.5 µM (top of the series)), the activity change, negative = inhibition was 2.43% (inactive). Further, the figures for the max response in test [19] (measured here: cell count channel max response), in test [19] (measured here: lipid channel max response) and in test [15] were 12.6%, 16.9% and -11% (inactive), respectively. The Potency entry in test [20], in test [13] and in test [1] was “inactive” in each case.
For the molecule `CCCCC/C=C\C/C=C\CCCCCCCC(=O)NCCO`, the activity change, negative = inhibition in test [1] was 7.86% [at 6.83 µM] (inactive).
With `Oc1ccc2c3c1O[C@H]1c4oc5ccccc5c4C[C@@]4(O)C(C2)N(CC2CC2)CC[C@]314`, the Potency entry in [1] was “inactive”.
